Test [1] is described as follows: Primary qHTS for inhibitors of SARS-S pseudo-typed particle cell entry (AID 1479145). For activity change, negative = inhibition: % is set by controls: 0 for no effect and ±100 for the full control effect. Note: nearly all actives have a fitted effect of over 45% in size. As to conditions: outcome: dose series up to 57.1 µM unless noted.
Test [2] can be described thus: Primary qHTS for Huh7 cytotoxicity: counterscreen for inhibitors of MERS-S pseudotyped particle cell entry (AID 1479147). For activity change, negative = cytotoxicity: % is set by controls: 0 for no effect and ±100 for the full control effect. As to conditions: outcome: dose series up to 57.1 µM unless noted.
The nature of test [3]: Primary qHTS for inhibitors of MERS-S pseudo-typed particle cell entry (AID 1479149). Note: nearly all actives have a fitted effect of over 60% in size. The conditions noted are these: outcome: dose series up to 57.1 µM unless noted.
The nature of test [4]: Primary qHTS for Vero E6 cytotoxicity: counterscreen for inhibitors of SARS-S pseudo-typed particle cell entry (AID 1479150). For activity change, negative = cytotoxicity: % is set by controls: 0 for no effect and ±100 for the full control effect. The conditions noted are these: outcome: dose series up to 57.1 µM unless noted.
Test [5] can be described thus: Cytotoxicity counterscreen for inhibitors of SARS-CoV-2 cell entry (AID 1645845). For activity change, negative = cytotoxicity: % is set by controls: 0 for no effect and ±100 for the full control effect. Note: nearly all actives have a fitted effect of over 50% in size. The conditions noted are these: outcome: dose series up to 57.1 µM unless noted. In outline:
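After a 15 min room-temperature ATPLite 1step step, luminescence reflected ATP remaining in HEK293-ACE2 cells exposed to compound for 1 h plus 48 h at 37 C, with percent activity set by cell and no-cell controls.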

The nature of test [6]: Primary qHTS to identify inhibitors of SARS-CoV-2 cell entry (AID 1645846). Note: nearly all actives have a fitted effect of over 45% in size. The conditions noted are these: SARS-CoV-2 pseudovirus cell entry assay, luminescence; activity change, negative = inhibition: at 57.1 µM (top of the series) unless noted. In outline: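 Entry measured by luciferase signal 48 h after adding SARS-CoV-2-S pseudotyped MLV particles to HEK293-ACE2 cells preincubated 1 h with compounds. Normalisation: bald particles and spike particles.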

These results are taken from PubChem BioAssay (NCATS).

Values joined by “and” are separate entries in the source; they are usually repeats but may differ in a detail not shown here. Identical values can stand only once. Inconclusive results are not listed. Active and inactive are the calls of the source. Calls come from the whole dose curve.

Consider `Cc1nc(NS(=O)(=O)c2ccc(N)cc2)nc(C)c1Br`, for which the Potency result in test [1], in test [2], in test [3], in test [4] and in test [5] was “inactive” throughout. In addition, the activity change, negative = inhibition in test [6] is -21.5%.
Regarding `C=C(C)CNc1ccc(C(C)C(=O)O)cc1` (stereo not given), the Potency entry in test [1], in test [2], in test [3], in test [4] and in test [5] was “inactive” in each case. For the same compound, the activity change, negative = inhibition in test [6] is -20.2%.
Turning to `C[C@]12CCC(=O)C=C1CC[C@@H]1[C@@H]2[C@@H](O)C[C@@]2(C)[C@H]1CC[C@]2(O)C(=O)COP(=O)(O)O`, the Potency result in test [1], in test [2], in test [3], in test [4] and in test [5] was “inactive” throughout. The activity change, negative = inhibition in test [6] was 2.63% [at 27.1 µM].
For the compound `C[C@H]1O[C@]2(CS1)CN1CCC2CC1`, the Potency entry in test [1], in test [2], in test [3], in test [4] and in test [5] was “inactive” each time.
Consider `O=S(=O)(O)CC(S)CS` (stereo not given), for which the Potency result in test [1], in test [2], in test [3], in test [4], in test [5] and in test [6] was “inactive” throughout.
With `CO/N=C(\C(=O)N[C@@H]1C(=O)N2C(C(=O)O)=C(CSc3nnnn3C)CS[C@H]12)c1csc(N)n1`, the Potency entry in test [1], in test [2], in test [3], in test [4] and in test [5] was “inactive” throughout. In test [6], the activity change, negative = inhibition was -27.5%.
On to `C[C@]12C=CC(=O)C=C1CCC1C2[C@@H](O)C[C@@]2(C)C1CC[C@]2(O)C(=O)COC(=O)CCC(=O)O` (stereo not given in full), for which the Potency result in test [1], in test [2], in test [3], in test [4] and in test [5] was “inactive” throughout. Further, in test [6], the activity change, negative = inhibition was -21.3%.
As to `NC(=O)c1nc(F)c[nH]c1=O`, the Potency result in test [1], in test [2], in test [3], in test [4] and in test [5] was “inactive” in each case. In test [6], the activity change, negative = inhibition is -11.1% and -27.4%.
Consider `C=C1/C(=C/C=C2\CCC[C@]3(C)[C@@H]([C@H](C)CCCC(C)(C)O)CC[C@@H]23)C[C@@H](O)[C@@H](OCCCO)[C@@H]1O`, for which the Potency entry in test [1], in test [2], in test [3], in test [4] and in test [5] was “inactive” throughout. Also, the activity change, negative = inhibition in test [6] is -12.1%.
As to `CCC(=C(CC)c1ccc(OP(=O)(O)O)cc1)c1ccc(OP(=O)(O)O)cc1`, the activity change, negative = inhibition in test [1] is -9.86% [at 0.573 µM] (inactive); in test [6], -22.1% [at 0.702 µM]. Moreover, the outcome in test [2] and in test [3] was “inactive [at 0.573 µM]” each time. Also, the activity change, negative = cytotoxicity in test [4] is -3.89% [at 0.573 µM] (inactive); in test [5], 1.12% [at 0.702 µM] (inactive).
On to `NC(=O)C1CCCN1C(=O)C(Cc1cnc[nH]1)NC(=O)C1CCC(=O)N1` (stereo not given), for which the Potency entry in test [1], in test [2], in test [3], in test [4], in test [5] and in test [6] was “inactive” throughout.
For the compound `CC(C)(S)C(=O)N[C@@H](CS)C(=O)O`, the Potency entry in test [1], in test [2], in test [3], in test [4] and in test [5] was “inactive” in each case. Also, in test [6], the activity change, negative = inhibition was -16.1%.
On to `Nc1c(Br)cc(Br)cc1CNC1CCC(O)CC1` (stereo not given), for which the Potency result in test [1], in test [2], in test [3], in test [4] and in test [5] was “inactive” throughout. Besides, in test [6], the activity change, negative = inhibition was -18.6%.
Consider `NC(=O)OCC(O)COc1ccc(Cl)cc1` (stereo not given), for which the Potency result in test [1], in test [2], in test [3], in test [4], in test [5] and in test [6] was “inactive” throughout.
As to `Cc1cc(-c2ccc(N=Nc3c(S(=O)(=O)O)cc4cc(S(=O)(=O)O)cc(N)c4c3O)c(C)c2)ccc1N=Nc1c(S(=O)(=O)O)cc2cc(S(=O)(=O)O)cc(N)c2c1O`, the Potency entry in test [1], in test [2], in test [3], in test [4] and in test [5] was “inactive” throughout. For the same compound, the activity change, negative = inhibition in test [6] came to 2.81%.
`CNC[C@@H]1CC[C@@H](N)[C@@H](O[C@H]2[C@H](O)[C@@H](O[C@H]3OC[C@](C)(O)[C@H](NC)[C@H]3O)[C@H](N)C[C@@H]2N)O1`: the Potency entry in test [1], in test [2], in test [3], in test [4] and in test [5] was “inactive” each time. In test [6], the activity change, negative = inhibition was -15.6%.
`[2H]N[C@@H](Cc1ccccc1)C(=O)N1CCC[C@H]1C(=O)N[C@@H](CCCNC(=N)N)C(=O)N1CCC[C@H]1C(=O)NCC(=O)NCC(=O)NCC(=O)NCC(=O)N[C@@H](CC(N)=O)C(=O)NCC(=O)N[C@@H](CC(=O)O)C(=O)N[C@@H](Cc1ccccc1)C(=O)N[C@@H](CCC(=O)O)C(=O)N[C@@H](CCC(=O)O)C(=O)N[C@H](C(=O)N1CCC[C@H]1C(=O)N[C@@H](CCC(=O)O)C(=O)N[C@@H](CCC(=O)O)C(=O)N[C@@H](Cc1ccc(O)cc1)C(=O)N[C@@H](CC(C)C)C(=O)O)[C@@H](C)CC`: the activity change, negative = inhibition in test [1] is -29.4% [at 11.4 µM] (inactive); in test [3] it was -9.94% [at 11.4 µM] (inactive); in test [6], -18.8% [at 11.3 µM]. The outcome in test [2] is “inactive [at 11.4 µM]”. Further, the activity change, negative = cytotoxicity in test [4] is -0.847% [at 11.4 µM] (inactive); in test [5] it was 2.97% [at 11.3 µM] (inactive).
As for `C[C@@H](O)[C@H]1C(=O)N2C(C(=O)[O-])=C(SC3Cn4cnc[n+]4C3)[C@H](C)[C@H]12` (stereo not given in full), the activity change, negative = inhibition in test [1] is -18.9% [at 11.4 µM] (inactive); in test [3], -3.17% [at 11.4 µM] (inactive); in test [6], -12.2% [at 11.3 µM]. Also, the outcome in test [2] is “inactive [at 11.4 µM]”; in test [5] it was “inactive [at 11.3 µM]”. The activity change, negative = cytotoxicity in test [4] was 4.16% [at 11.4 µM] (inactive).
Regarding `CN=C(NC)NCc1ccccc1`, the Potency entry in test [1], in test [2], in test [3], in test [4] and in test [5] was “inactive” in each case. Also, in test [6], the activity change, negative = inhibition was -12.2%.
Turning to `Cc1cc2nc3c(=O)[nH]c(=O)nc-3n(C[C@@H](O)[C@@H](O)[C@@H](O)COP(=O)(O)O)c2cc1C`, the results for the activity change, negative = inhibition in test [1] and in test [6] were -30.5% [at 11.4 µM] (inactive) and -22.9% [at 11.3 µM], respectively. The outcome in test [2] and in test [3] was “inactive [at 11.4 µM]” throughout. The activity change, negative = cytotoxicity was 1.24% [at 11.4 µM] (inactive) in test [4] and 3.55% [at 11.3 µM] (inactive) in test [5].
Take `O=C(OC1C(OC(=O)c2cccnc2)C(OC(=O)c2cccnc2)C(OC(=O)c2cccnc2)C(OC(=O)c2cccnc2)C1OC(=O)c1cccnc1)c1cccnc1` (stereo not given): the Potency entry in test [1], in test [2], in test [3], in test [4] and in test [5] was “inactive” throughout. For the same compound, the activity change, negative = inhibition in test [6] was -19.4% [at 19 µM].
